Assay [1] concerns the target T1, cGMP-dependent protein kinase 1 (Homo sapiens) (UniProt Q13976).
T1 sequence (whole entry): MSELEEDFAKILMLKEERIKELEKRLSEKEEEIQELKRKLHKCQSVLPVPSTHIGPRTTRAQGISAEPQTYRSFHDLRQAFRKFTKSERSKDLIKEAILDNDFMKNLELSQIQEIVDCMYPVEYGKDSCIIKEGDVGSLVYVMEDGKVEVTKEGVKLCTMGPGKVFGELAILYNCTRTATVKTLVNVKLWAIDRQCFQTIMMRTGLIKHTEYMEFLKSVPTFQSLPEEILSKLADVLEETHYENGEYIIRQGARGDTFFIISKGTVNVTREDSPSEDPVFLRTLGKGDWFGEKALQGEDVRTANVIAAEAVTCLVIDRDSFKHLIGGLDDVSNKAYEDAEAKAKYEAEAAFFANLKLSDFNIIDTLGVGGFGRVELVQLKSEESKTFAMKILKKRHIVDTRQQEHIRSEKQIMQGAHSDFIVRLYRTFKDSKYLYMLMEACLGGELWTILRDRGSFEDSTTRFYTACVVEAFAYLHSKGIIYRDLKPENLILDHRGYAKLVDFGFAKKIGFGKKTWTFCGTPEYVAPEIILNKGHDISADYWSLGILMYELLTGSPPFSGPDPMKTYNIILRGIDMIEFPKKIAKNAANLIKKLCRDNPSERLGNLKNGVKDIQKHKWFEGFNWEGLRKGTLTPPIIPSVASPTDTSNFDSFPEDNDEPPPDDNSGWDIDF
Conditions: at 1 µM.

Assay [2] addresses T1, cGMP-dependent protein kinase 1 (Homo sapiens). Particulars: at 10 µM.
For assay [3] the target is unchanged. Conditions: at 1 µM. The source holds these as a separate data set.
For assay [4] the target is unchanged. Conditions: at 10 µM. The source holds these as a separate data set.
Assay [5] addresses T2, MAP kinase-activated protein kinase 5 (Homo sapiens) (UniProt Q8IW41).
T2 sequence (whole entry): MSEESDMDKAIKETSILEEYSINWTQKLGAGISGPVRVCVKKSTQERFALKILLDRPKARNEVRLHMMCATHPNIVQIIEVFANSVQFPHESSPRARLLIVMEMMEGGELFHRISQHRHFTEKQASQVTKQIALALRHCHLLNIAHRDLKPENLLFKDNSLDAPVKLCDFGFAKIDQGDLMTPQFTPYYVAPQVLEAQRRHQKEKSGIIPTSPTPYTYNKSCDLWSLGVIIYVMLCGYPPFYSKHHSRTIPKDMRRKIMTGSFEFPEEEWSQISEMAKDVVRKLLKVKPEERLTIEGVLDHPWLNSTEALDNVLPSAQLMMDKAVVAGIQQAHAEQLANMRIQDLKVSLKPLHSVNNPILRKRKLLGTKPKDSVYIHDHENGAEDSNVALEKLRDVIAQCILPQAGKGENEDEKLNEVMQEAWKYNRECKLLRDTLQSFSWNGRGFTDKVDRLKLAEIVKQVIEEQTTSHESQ
Conditions: at 10 µM.

The target of assay [6] is Serine/threonine-protein kinase N2 (Homo sapiens) (UniProt Q16513). Conditions: at 1 µM.
Sequence of Serine/threonine-protein kinase N2 (Homo sapiens) (Q16513 whole entry, looked up): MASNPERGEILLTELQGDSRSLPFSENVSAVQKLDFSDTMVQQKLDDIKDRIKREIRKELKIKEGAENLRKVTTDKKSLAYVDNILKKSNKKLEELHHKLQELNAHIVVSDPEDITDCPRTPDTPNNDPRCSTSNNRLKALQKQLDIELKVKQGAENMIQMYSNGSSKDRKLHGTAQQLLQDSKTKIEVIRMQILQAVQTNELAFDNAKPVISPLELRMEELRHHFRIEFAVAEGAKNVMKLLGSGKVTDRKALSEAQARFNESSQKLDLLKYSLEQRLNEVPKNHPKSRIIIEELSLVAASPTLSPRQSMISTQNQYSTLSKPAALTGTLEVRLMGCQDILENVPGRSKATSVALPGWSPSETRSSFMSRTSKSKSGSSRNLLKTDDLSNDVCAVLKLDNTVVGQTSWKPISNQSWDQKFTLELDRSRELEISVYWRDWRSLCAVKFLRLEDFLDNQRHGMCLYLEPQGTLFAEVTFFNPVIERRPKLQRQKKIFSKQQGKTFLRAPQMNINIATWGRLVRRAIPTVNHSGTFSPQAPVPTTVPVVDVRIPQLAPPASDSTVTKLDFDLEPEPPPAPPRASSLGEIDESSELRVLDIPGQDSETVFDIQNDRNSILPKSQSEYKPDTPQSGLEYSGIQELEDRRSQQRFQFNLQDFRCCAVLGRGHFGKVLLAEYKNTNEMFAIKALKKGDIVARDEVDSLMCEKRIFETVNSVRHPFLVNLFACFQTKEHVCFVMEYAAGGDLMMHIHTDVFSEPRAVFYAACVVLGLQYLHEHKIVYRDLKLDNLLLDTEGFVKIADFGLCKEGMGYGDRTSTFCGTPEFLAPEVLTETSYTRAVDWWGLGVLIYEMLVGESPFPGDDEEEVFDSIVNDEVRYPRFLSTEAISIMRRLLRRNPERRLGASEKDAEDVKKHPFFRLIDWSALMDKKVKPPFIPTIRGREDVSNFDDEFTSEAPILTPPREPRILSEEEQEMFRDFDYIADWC
Assay [7] shares this target. Conditions: at 10 µM.
Assay [8] concerns the target Tyrosine-protein kinase FRK (Homo sapiens) (UniProt P42685). Conditions: at 1 µM.
The target is the same in assay [9]. Conditions: at 10 µM.
For assay [10], the target named is T3, Phosphorylase b kinase gamma catalytic chain, liver/testis isoform (Homo sapiens) (UniProt P15735).
T3 sequence (whole entry): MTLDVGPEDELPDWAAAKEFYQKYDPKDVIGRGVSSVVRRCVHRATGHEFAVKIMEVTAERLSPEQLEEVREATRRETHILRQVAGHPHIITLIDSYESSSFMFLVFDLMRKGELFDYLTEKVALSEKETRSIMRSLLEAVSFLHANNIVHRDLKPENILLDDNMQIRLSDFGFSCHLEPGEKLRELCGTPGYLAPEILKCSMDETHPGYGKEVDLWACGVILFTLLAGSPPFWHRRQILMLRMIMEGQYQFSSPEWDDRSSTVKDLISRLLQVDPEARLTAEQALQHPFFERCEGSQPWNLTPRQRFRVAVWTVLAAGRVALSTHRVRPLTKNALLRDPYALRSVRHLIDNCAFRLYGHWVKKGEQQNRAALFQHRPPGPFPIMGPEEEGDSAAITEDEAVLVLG
Conditions: at 10 µM.

For assay [11], the target named is Serine/threonine-protein kinase pim-1 (Homo sapiens) (UniProt P11309). Conditions: at 1 µM.
Sequence of Serine/threonine-protein kinase pim-1 (Homo sapiens) (P11309 whole entry, looked up): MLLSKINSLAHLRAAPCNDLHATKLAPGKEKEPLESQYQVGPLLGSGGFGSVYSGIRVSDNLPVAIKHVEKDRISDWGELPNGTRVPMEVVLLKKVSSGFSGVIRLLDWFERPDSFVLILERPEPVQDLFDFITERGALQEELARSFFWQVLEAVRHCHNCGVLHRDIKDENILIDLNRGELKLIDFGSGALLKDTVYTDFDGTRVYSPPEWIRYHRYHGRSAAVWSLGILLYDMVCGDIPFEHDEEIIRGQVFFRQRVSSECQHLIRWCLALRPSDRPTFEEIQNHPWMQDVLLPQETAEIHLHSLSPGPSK
Assay [12] shares this target. Conditions: at 10 µM.
The target of assay [13] is Serine/threonine-protein kinase pim-2 (Homo sapiens) (UniProt Q9P1W9). Conditions: at 1 µM.
Sequence of Serine/threonine-protein kinase pim-2 (Homo sapiens) (Q9P1W9 whole entry, looked up): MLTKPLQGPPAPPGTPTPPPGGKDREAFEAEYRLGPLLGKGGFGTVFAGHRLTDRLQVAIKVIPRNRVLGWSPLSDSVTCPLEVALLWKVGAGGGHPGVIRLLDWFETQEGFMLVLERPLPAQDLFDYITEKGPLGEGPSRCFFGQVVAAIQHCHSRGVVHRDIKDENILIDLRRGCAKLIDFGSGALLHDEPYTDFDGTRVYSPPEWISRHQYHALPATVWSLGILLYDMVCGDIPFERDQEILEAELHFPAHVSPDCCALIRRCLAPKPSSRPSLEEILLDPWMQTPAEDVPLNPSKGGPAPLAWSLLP
For assay [14] the target is unchanged. Particulars: at 10 µM.
For assay [15], the target named is Serine/threonine-protein kinase pim-3 (Homo sapiens) (UniProt Q86V86). Particulars: at 1 µM.
Assay [16] shares this target. Conditions: at 10 µM.
The target of assay [17] is Serine/threonine-protein kinase PLK1 (Homo sapiens) (UniProt P53350). Conditions: at 1 µM.
Sequence of Serine/threonine-protein kinase PLK1 (Homo sapiens) (P53350 whole entry): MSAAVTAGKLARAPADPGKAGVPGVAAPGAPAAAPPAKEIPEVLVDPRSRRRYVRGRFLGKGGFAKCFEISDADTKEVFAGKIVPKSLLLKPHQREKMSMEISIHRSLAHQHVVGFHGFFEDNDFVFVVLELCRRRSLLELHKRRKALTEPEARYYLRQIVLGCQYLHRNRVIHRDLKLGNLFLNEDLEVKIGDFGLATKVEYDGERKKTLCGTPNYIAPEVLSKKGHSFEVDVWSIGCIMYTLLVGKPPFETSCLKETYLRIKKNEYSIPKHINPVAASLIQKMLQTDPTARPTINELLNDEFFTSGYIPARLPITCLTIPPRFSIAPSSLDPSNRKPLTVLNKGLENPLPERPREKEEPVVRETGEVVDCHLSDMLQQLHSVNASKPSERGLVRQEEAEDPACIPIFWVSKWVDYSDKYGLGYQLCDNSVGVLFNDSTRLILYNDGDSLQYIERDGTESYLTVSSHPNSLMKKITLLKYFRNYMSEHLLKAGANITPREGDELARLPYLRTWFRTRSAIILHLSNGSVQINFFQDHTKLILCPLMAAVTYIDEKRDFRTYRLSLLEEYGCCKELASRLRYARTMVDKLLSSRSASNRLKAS
Assay [18] has the same target. Conditions: at 10 µM.
For assay [19], the target named is T2, MAP kinase-activated protein kinase 5 (Homo sapiens). Conditions: at 1 µM.
In assay [20] the target is T3, Phosphorylase b kinase gamma catalytic chain, liver/testis isoform (Homo sapiens). Particulars: at 1 µM.

Structures are written as SMILES.

Sequence of Tyrosine-protein kinase FRK (Homo sapiens) (P42685 whole entry): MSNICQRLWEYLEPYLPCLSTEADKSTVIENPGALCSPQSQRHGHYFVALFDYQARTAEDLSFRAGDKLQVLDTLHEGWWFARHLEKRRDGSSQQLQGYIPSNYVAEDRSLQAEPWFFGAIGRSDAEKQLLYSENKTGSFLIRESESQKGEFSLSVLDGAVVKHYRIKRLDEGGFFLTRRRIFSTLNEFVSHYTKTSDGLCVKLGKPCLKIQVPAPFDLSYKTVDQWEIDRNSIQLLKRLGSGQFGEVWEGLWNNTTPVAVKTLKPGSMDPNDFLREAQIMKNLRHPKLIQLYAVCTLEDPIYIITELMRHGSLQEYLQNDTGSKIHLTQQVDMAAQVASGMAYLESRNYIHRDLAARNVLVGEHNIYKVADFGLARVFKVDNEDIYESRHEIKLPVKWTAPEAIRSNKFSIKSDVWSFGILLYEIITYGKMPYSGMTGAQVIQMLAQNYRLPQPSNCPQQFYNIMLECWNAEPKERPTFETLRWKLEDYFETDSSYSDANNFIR

Regarding `CC(C)c1nn(-c2c(Cl)cccc2Cl)c2nc(Cc3ccc(OCCO)cc3)[nH]c(=O)c12`, the residual activity in assay [1] is 103%; in assay [2] it was 102%; in assay [3] it was 91%; in [4] it was 48%; in assay [5], 73%; in assay [6], 89%. Further, the residual activity in [7] worked out at 91%; in assay [8] it was 72%; in assay [9], 35%; in assay [10], 93%; in assay [11], 104%; in assay [12], 82%. Besides, the residual activity was found to be 131% in [13]; 103% in assay [14]; 93% in assay [15]; 92% in [16]; 83% in assay [17]; 81% in assay [18].

In the case of `CCCC(=O)Oc1ccc2[nH]c(C(=O)c3cc4ccccc4[nH]3)cc2c1`, the residual activity in assay [1] amounted to 101%; in assay [2], 127%; in [3] it was 79%; in [4], 78%; in assay [19], 72%; in assay [5], 44%. For the same compound, the residual activity in [6] is 86%; in assay [7] it was 93%; in assay [8] it was 92%; in assay [9], 85%; in assay [20], 95%; in assay [10], 96%. Also, the residual activity in assay [11] amounted to 101%; in assay [12] it was 121%; in assay [14], 98%; in assay [15] it was 93%; in assay [16], 96%; in assay [17], 86%. Further, the residual activity in assay [18] worked out at 58%.

On to `Nc1ncnc2[nH]nc(Nc3ccc(F)cc3)c12`, for which the residual activity in assay [1] turned out to be 100%; in assay [2], 79%; in [3], 95%; in assay [4], 79%; in assay [19] it was 109%; in assay [5], 91%. For the same compound, the residual activity is 107% in [6]; 80% in assay [7]; 38% in assay [9]; 102% in assay [20]; 99% in [10]; 115% in assay [11]. The residual activity came to 53% in assay [12]; 133% in assay [13]; 99% in assay [14]; 69% in assay [16]; 77% in assay [18].

With `O=C(O)/C=C/c1cc(Br)c(Br)c(Br)c1Br`, the residual activity in [1] stood at 94%; in assay [2], 65%; in assay [3] it was 82%; in assay [4], 32%; in assay [19], 83%; in assay [5], 28%. The residual activity in assay [7] worked out at 38%; in [8], 102%; in assay [9], 86%; in [20], 109%; in assay [10] it was 63%; in assay [11] it was 49%. Also, the residual activity in [12] came out at 6%; in assay [13], 28%; in [14], 1%; in assay [15] it was 78%; in assay [16], 39%; in [17] it was 73%. For the same compound, the residual activity in [18] worked out at 22%.

On to `O=C1Nc2ccccc2/C1=C\c1c(Cl)[nH]c2ccccc12`, for which the residual activity in assay [2] was 84%; in assay [4], 72%; in assay [8] it was 83%; in assay [9], 73%; in assay [20], 87%; in [10] it was 87%. Further, the residual activity is 26% in assay [12]; 73% in assay [13]; 16% in [14]; 86% in assay [17]; 75% in [18].

For the compound `NC(=O)Nc1sc(-c2ccc(F)cc2)cc1C(N)=O`, the residual activity in [1] is 87%; in [2] it was 73%; in assay [3] it was 84%; in assay [4], 43%; in [19] it was 96%; in assay [5], 58%. Moreover, the residual activity was found to be 82% in assay [6]; 27% in [7]; 63% in [8]; 19% in [9]; 105% in [20]; 69% in [10]. The residual activity was 95% in assay [11], 43% in assay [12], 93% in assay [13] and 60% in assay [14].

For `COc1cc2ncnc(Nc3cccc(Cl)c3)c2cc1OC`, the residual activity in [7] was 76%; in assay [8], 53%; in [9], 6%; in [20], 104%; in [10], 107%; in assay [11], 62%. Also, the residual activity in assay [12] was 48%; in [13] it was 121%; in assay [15], 112%; in assay [16], 101%; in [17], 112%.

`O=C(Nc1ccc(Cl)cc1)c1ccccc1NCc1ccncc1`: the residual activity in assay [19] turned out to be 60%; in [5], 51%; in assay [8], 19%; in assay [9] it was 1%; in assay [13], 132%; in assay [14], 124%.

On to `CC(C)[C@H](CO)Nc1nc(Nc2cc(N)cc(Cl)c2)c2ncn(C(C)C)c2n1`, for which the residual activity came to 80% in assay [4]; 92% in assay [19]; 56% in assay [5]; 72% in assay [8]; 11% in assay [9]; 119% in assay [20]. Besides, the residual activity in [10] amounted to 97%; in [11] it was 95%; in assay [12], 86%; in assay [17] it was 50%; in assay [18], 9%.

Consider `CCN(CC)CCNC(=O)c1c(C)[nH]c(/C=C2\C(=O)Nc3ccc(Cl)cc32)c1C`, for which the residual activity in [19] worked out at 97%; in assay [5], 49%; in [6] it was 52%; in assay [7] it was 18%; in assay [8], 31%; in assay [9] it was 1%. The residual activity was 8% in assay [20], 2% in [10], 75% in assay [16] and 55% in assay [18].

Consider `COc1ccc(CNC(=O)Nc2ncc([N+](=O)[O-])s2)cc1`, for which the residual activity in assay [7] worked out at 81%; in [20] it was 122%; in assay [10] it was 107%; in assay [11], 116%; in assay [12], 109%; in assay [13], 134%. Besides, the residual activity stood at 135% in [14], 64% in [17] and 76% in assay [18].

As to `N#Cc1c(NC(=O)c2cccc3ccccc23)sc2c1CCCC2`, the residual activity came out at 96% in assay [3]; 87% in assay [4]; 87% in [19]; 93% in [5]; 88% in assay [8]; 100% in assay [9]. Besides, the residual activity amounted to 77% in [12]; 88% in assay [15]; 85% in assay [16]; 94% in [17]; 78% in assay [18].

For `Fc1ccc(-c2nc3n(c2-c2ccncc2)CCS3)cc1`, the residual activity is 99% in assay [8]; 51% in assay [9]; 91% in assay [11]; 73% in assay [12]; 128% in assay [13]; 94% in assay [15]. The residual activity in [16] was found to be 98%; in assay [17], 91%; in assay [18] it was 82%.

In the case of `COc1ccc(Cl)cc1NC(=O)Nc1cc(C)nc2ccccc12`, the residual activity in [3] was found to be 79%; in [4], 88%; in [8] it was 94%; in assay [9], 129%; in [20], 92%; in [10], 53%. In addition, the residual activity turned out to be 87% in assay [11]; 97% in assay [12]; 96% in [15]; 99% in assay [16]; 95% in [17]; 82% in assay [18].

For the compound `NC(=O)c1cccc(-c2cc(Nc3ccc(OC(F)(F)F)cc3)ncn2)c1`, the residual activity turned out to be 78% in [5], 89% in [11], 100% in [12] and 88% in assay [18].

Consider `NC(=O)c1ccc(-c2nc(-c3ccc4c(c3)OCCO4)c(-c3ccccn3)[nH]2)cc1`, for which the residual activity was determined as 63% in assay [4]; 89% in assay [5]; 120% in assay [6]; 98% in [7]; 98% in [8]; 89% in assay [9]. For the same compound, the residual activity in assay [20] was 90%; in [10] it was 93%; in [15] it was 96%; in assay [16], 97%; in [17], 81%; in assay [18] it was 71%.

Values taken from ChEMBL document CHEMBL2218924, “A broad activity screen in support of a chemogenomic map for kinase signalling research and drug discovery” (Biochem J, 2013).
